Drawing on PubChem BioAssay (NCATS), this text covers Potency for 32 compounds.

Inconclusive results are not listed. Calls of active or inactive are those of the source. Calls follow the shape of the dose curve; as a rule, active = well fitted inhibition curve with a large enough effect; inconclusive = small, poorly fitted or top-dose-only effect; inactive = flat fitted curve, though single readings scatter.

Assay in all cases: qHTS profiling for inhibitors of Plasmodium falciparum proliferation (AID 504749); also: nearly all actives have a fitted effect of over 60% in size
What all share (conditions): P. falciparum in erythrocytes, SYBR Green DNA, 72 h; series mostly up to 28.7 µM
For orientation: In qHTS, concentration-response curves come from the screen itself.

The test system of one assay is CP268. The method, boiled down:
(§1)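 Parasite proliferation within erythrocytes, 72 h exposure. Endpoint: SYBR Green I fluorescence after overnight lysis at room temperature. Controls: 0.29 uM artemisinin, DMSO.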

In a further assay the test system is CP269. The method, boiled down: as §1
A further assay relates to CP286. The method, boiled down: as §1
A further assay deals with CP291. The method, boiled down: as §1
For a further assay, the system named is CP297. Put shortly: as §1
In the next assay the test system is CP305. The method, boiled down:
as §1

The subject of the next assay is CP315. Put shortly:
as §1

The test system of another assay is CP325. Put shortly:
as §1

The next assay has as its system CP329. The method, boiled down: as §1
Potency is read from the fitted curve at half-maximal effect.

Turning to `OCCCNc1ccccc1`, the Potency entry in the assay with CP268, with CP269, with CP286, with CP291, in the assay with CP297 and in the assay with CP305 was “inactive” in each case. Further, the Potency result with CP315, with CP325 and in the assay with CP329 was “inactive” in each case.

Turning to `CCC(=O)c1ccc2c(c1)N(CCCN1CCN(CCO)CC1)c1ccccc1S2`, the Potency in the assay on CP268 is 12 µM (active); with CP269 it was 9.53 µM (active); in the assay on CP286, 4.47 µM (active); with CP291, 15.1 µM (active); with CP305, 10.7 µM (active); in the assay with CP315, 9.53 µM (active).

For `CC(C)OC(=O)Nc1ccc2nc(-c3cscn3)[nH]c2c1`, the Potency entry in the assay with CP268, with CP286, in the assay on CP305, with CP315, in the assay with CP325 and with CP329 was “inactive” throughout.

`CCC(O)c1ccccc1` (stereo not drawn): the Potency result with CP268, with CP269, in the assay with CP286, in the assay on CP291, in the assay on CP297 and with CP305 was “inactive” throughout. The Potency result in the assay with CP315, in the assay with CP325 and with CP329 was “inactive” throughout.

Consider `Cc1cccc(C)c1NC(=O)C1CCCCN1C` (stereo not drawn), for which the Potency entry in the assay with CP268, with CP269, in the assay on CP286, in the assay with CP291, in the assay with CP305 and in the assay on CP315 was “inactive” in each case. The Potency entry in the assay on CP325 and in the assay on CP329 was “inactive” in each case.

Turning to `Cc1ccc(S(=O)(=O)O)cc1C`, the Potency result with CP268, with CP269, in the assay with CP286, in the assay on CP291, with CP297 and with CP305 was “inactive” in each case. Moreover, the Potency entry in the assay with CP315, in the assay on CP325 and in the assay with CP329 was “inactive” throughout.

Consider `Oc1ccc(Cl)c2c1CCC2`, for which the Potency result in the assay with CP268, in the assay with CP269, with CP286, with CP291, with CP305 and in the assay on CP315 was “inactive” in each case. For the same compound, the Potency entry with CP325 and with CP329 was “inactive” in each case.

For the compound `O=C(O)CC/C=C\CC[C@@H]1[C@@H](N2CCCCC2)[C@@H](O)C[C@@H]1OCc1ccc(-c2ccccc2)cc1`, the Potency entry in the assay with CP268, in the assay with CP269, in the assay with CP286, in the assay with CP291, with CP297 and in the assay with CP305 was “inactive” in each case. The Potency entry in the assay with CP315, in the assay with CP325 and in the assay on CP329 was “inactive” each time.

Turning to `CCCCO`, the Potency result in the assay on CP268, in the assay with CP269, with CP286, with CP291, with CP297 and with CP305 was “inactive” throughout. Besides, the Potency entry in the assay on CP315, in the assay with CP325 and in the assay on CP329 was “inactive” each time.

For the compound `CC1=C(/C=C/C(C)=C/C=C/C(C)=C/C(=O)Oc2c(C)c(C)c3c(c2C)CC[C@@](C)(CCC[C@H](C)CCC[C@H](C)CCCC(C)C)O3)C(C)(C)CCC1`, the Potency result in the assay with CP268, with CP269, in the assay on CP286, with CP291, in the assay on CP297 and in the assay with CP305 was “inactive” each time. For the same compound, the Potency entry in the assay on CP315, with CP325 and in the assay on CP329 was “inactive” throughout.

For `CCOc1cc(-c2nccc3cc(OC)c(OC)cc23)cc(OCC)c1OCC`, the Potency in the assay on CP286 is 8.91 µM (active). The Potency result with CP325 was “inactive”.

For the compound `Cn1cc(NC(=O)c2cc(NC(=O)c3cc(NC=O)cn3C)cn2C)cc1C(=O)NCCC(=N)N`, the Potency in the assay on CP268 was 9.53 µM (active); in the assay on CP269 it was 7.57 µM (active); in the assay on CP286, 3.98 µM (active); in the assay with CP291, 9.53 µM (active); with CP305, 8.49 µM (active); in the assay on CP325 it was 10.7 µM (active). Further, the Potency in the assay on CP329 was 15.1 µM (active).

Take `O=C(O)[C@H]1C(=CCO)O[C@H]2CC(=O)N12`: the Potency result with CP268, with CP269, in the assay with CP286, in the assay on CP291, in the assay with CP297 and with CP305 was “inactive” throughout. The Potency entry with CP315, with CP325 and in the assay with CP329 was “inactive” throughout.

`NC(N)=NCC1COc2ccccc2O1` (stereo not drawn): the Potency entry with CP291 and in the assay with CP315 was “inactive” in each case.

Regarding `C/C(=C\C(=O)OCCCCCCCCC(=O)O)C[C@@H]1OC[C@H](C[C@@H]2O[C@H]2[C@@H](C)[C@H](C)O)[C@@H](O)[C@H]1O`, the Potency with CP269 was 0.239 µM (active).

Consider `CCOC(=O)c1c[nH]c2cc(OCC(C)C)c(OCC(C)C)cc2c1=O`, for which the Potency in the assay with CP268 is 0.135 µM (active); in the assay with CP286 it was 0.0708 µM (active); in the assay with CP291, 0.0757 µM (active); in the assay on CP305, 0.0675 µM (active); in the assay on CP325, 0.0601 µM (active).

Turning to `CCN(CC)CCCC(C)Nc1cc(/C=C/c2ccccc2Cl)nc2cc(Cl)ccc12` (stereo not drawn), the Potency in the assay with CP268 is 4.26 µM (active); with CP269, 3.38 µM (active); in the assay on CP286, 1.12 µM (active); with CP291 it was 2.13 µM (active); in the assay on CP297, 7.57 µM (active); in the assay with CP325 it was 0.849 µM (active). Further, the Potency in the assay with CP329 was 6.75 µM (active).

In the case of `CCCCCCOC(=O)c1cccnc1`, the Potency result with CP268, in the assay with CP269, in the assay with CP286, with CP291, with CP297 and with CP305 was “inactive” each time. Besides, the Potency result with CP315, in the assay with CP325 and in the assay on CP329 was “inactive” each time.

`CC[C@H]1OC(=O)[C@H](C)[C@@H](O[C@H]2C[C@@](C)(OC)[C@@H](O)[C@H](C)O2)[C@H](C)[C@@H](O[C@@H]2O[C@H](C)C[C@H](N(C)C)[C@H]2O)[C@](C)(O)C[C@@H](C)CN(C)[C@H](C)[C@@H](O)[C@]1(C)O`: the figures for the Potency with CP269, in the assay on CP286 and with CP297 were 1.51 µM (active), 3.98 µM (active) and 5.36 µM (active), respectively.

With `N=C(N)c1ccc(/C=C/c2ccc(C(=N)N)cc2O)cc1`, the Potency in the assay with CP268 is 9.53 µM (active); in the assay with CP269 it was 6.75 µM (active); in the assay on CP286 it was 4.47 µM (active); with CP291 it was 6.75 µM (active); with CP297, 5.36 µM (active); in the assay with CP305, 6.01 µM (active). Also, the Potency in the assay with CP315 is 6.01 µM (active); with CP325 it was 3.38 µM (active); with CP329 it was 2.13 µM (active).

For the compound `OCCOCCOCCO`, the Potency result in the assay with CP286 was “inactive”.

With `O=C(O)CCCC/C=C(\c1ccccc1)c1cccnc1`, the Potency entry with CP268, with CP269, in the assay on CP286, in the assay on CP291, in the assay with CP305 and in the assay with CP315 was “inactive” each time. The Potency entry with CP325 and in the assay with CP329 was “inactive” each time.

As to `NCCO/C=C/[C@H](N)C(=O)O`, the Potency entry in the assay on CP268, with CP269, in the assay on CP286, in the assay on CP291, in the assay on CP297 and in the assay with CP305 was “inactive” throughout. The Potency entry in the assay on CP315 and in the assay on CP329 was “inactive” in each case.

For the compound `O=C1[O][Bi][O]c2ccccc21`, the Potency entry in the assay with CP268, in the assay on CP269, with CP286, in the assay on CP291, in the assay with CP297 and in the assay on CP305 was “inactive” throughout. The Potency result in the assay with CP315, in the assay with CP325 and with CP329 was “inactive” in each case.

Regarding `CO[C@H]1C[C@@H]2CC[C@@H](C)[C@@](O)(O2)C(=O)C(=O)N2CCCC[C@H]2C(=O)O[C@H]([C@H](C)C[C@@H]2CC[C@@H](OC(=O)C(C)(CO)CO)[C@H](OC)C2)CC(=O)[C@H](C)/C=C(\C)[C@@H](O)[C@@H](OC)C(=O)[C@H](C)C[C@H](C)/C=C/C=C/C=C/1C`, the Potency result with CP268, in the assay with CP269, in the assay with CP286, with CP291, in the assay with CP297 and in the assay with CP305 was “inactive” in each case. The Potency entry with CP315, in the assay with CP325 and in the assay on CP329 was “inactive” in each case.

For `Cc1c(C)c2c(c(C)c1OC(=O)CCC(=O)O)CC[C@@](C)(CCC[C@H](C)CCC[C@H](C)CCCC(C)C)O2`, the Potency entry in the assay on CP268, in the assay with CP269, in the assay with CP291, in the assay on CP297, with CP305 and with CP315 was “inactive” each time. The Potency result in the assay on CP325 and in the assay with CP329 was “inactive” each time.

For the compound `CC(C)=CCC/C(C)=C/C=C/C(C)=C/C=C/C(C)=C/C=C/C=C(C)/C=C/C=C(C)/C=C/C=C(\C)CCC=C(C)C`, the Potency entry in the assay on CP268, in the assay on CP269, in the assay with CP286, in the assay with CP291, with CP297 and in the assay on CP305 was “inactive” in each case. The Potency entry with CP315, in the assay on CP325 and in the assay with CP329 was “inactive” throughout.

For the compound `C=C1C(CCl)(CCl)C2(Cl)C(Cl)C(Cl)C1(Cl)C2(Cl)Cl` (stereo not drawn), the Potency with CP268 was 4.26 µM (active); in the assay with CP269 it was 4.26 µM (active); in the assay with CP286, 3.55 µM (active); with CP291, 4.26 µM (active); in the assay with CP297, 3.79 µM (active); with CP305 it was 3.79 µM (active). The results for the Potency with CP325 and with CP329 were 3.79 µM (active) and 6.75 µM (active), respectively.

On to `Cc1cccc(C)c1NC(=O)NC1=CCCN1C`, for which the Potency entry in the assay with CP268, with CP269, in the assay with CP286, with CP291, in the assay on CP297 and with CP305 was “inactive” throughout. Also, the Potency result in the assay with CP315, in the assay with CP325 and in the assay on CP329 was “inactive” in each case.

Consider `O.O.O.O.O.O.O.O=S(=O)([O-])[O-].[Co+2]`, for which the Potency in the assay on CP269 is 7.57 µM (active); in the assay with CP286, 10 µM (active); in the assay on CP291, 9.53 µM (active); in the assay on CP305, 6.75 µM (active); with CP329, 12 µM (active).

As for `CN(C)CCC=C1c2ccccc2C(C)(C)c2ccccc21`, the Potency entry in the assay on CP329 is “inactive”.

As for `CNC(=O)[C@H](Cc1c[nH]c2ccccc12)NC(=O)[C@@H](CC(=O)NO)CC(C)C`, the Potency entry in the assay with CP291 and with CP315 was “inactive” throughout.
